The nature of experiment [1]: Nuclear factor erythroid 2-related factor 2/antioxidant responsive element (Nrf2/ARE) small molecule agonists: qHTS cell viability counter screen in human keratinocytes (AID 1919968; active means well fitted curve in the direction sought with a large enough effect in the repeat runs; an effect the other way counts as inactive or inconclusive; further: nearly all actives have a fitted effect of over 55% in size; further: potency means the concentration at half of the fitted maximal effect). The essentials: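 CellTiter-Fluor fluorescence, read 1 h after reagent, gave viability in the same wells as the ARE-luciferase assay. KeratinoSens cells (1,500/well) had 23 h compound exposure at 37 C/5% CO2 following 5 h plating.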
On the technique in general: Quantitative high-throughput screening tests each substance at several concentrations.

Experiment [2] is described as follows: Nuclear factor erythroid 2-related factor 2/antioxidant responsive element (Nrf2/ARE) small molecule agonists: luciferase reporter gene qHTS assay in human keratinocytes (AID 1919969). Further: nearly all actives have a fitted effect of over 35% in size. Further: potency means the concentration at half of the fitted maximal effect.
Experiment [3] concerns the target Gonadotropin-releasing hormone receptor (Homo sapiens) (UniProt P30968). Briefly: Human gonadotropin-releasing hormone receptor (GnRHR) small molecule agonists, calcium flux assay in GnRHR-HEK293 cells (AID 1920063). Further: nearly all actives have a fitted effect of over 35% in size. The essentials:
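Agonist mode: compounds at 15 concentrations, in triplicate, went onto calcium dye-loaded GnRHR-HEK293 cells. Intracellular calcium was then followed as 480/540 nm fluorescence at 1 s intervals over 3 min.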
On the technique in general: Calcium flux is commonly read through the fluorescence of an indicator in the cells.

Experiment [4] concerns the target KiSS-1 receptor (Homo sapiens) (UniProt Q969F8). Briefly: Human kisspeptin (KISS1R) small molecule agonists, calcium flux assay in KISS1R-HEK293 cells (AID 1920064; active means well fitted curve in the direction sought with a large enough effect in the repeat runs; an effect the other way counts as inactive or inconclusive). The essentials:
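Agonist mode: intracellular calcium rise tracked at 1 s intervals over 3 min (480/540 nm) immediately after compound addition to dye-loaded KISS1R-HEK293 stable cells. Each compound tested at 15 concentrations in triplicate.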

A short description of experiment [5]: G protein-coupled receptor (GPCR) small molecule agonists, calcium flux assay: HEK293 wild type cell line counter screen (AID 1920065). The essentials:
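Calcium flux counter screen: compound added in agonist mode at 15 concentrations in triplicate to dye-loaded parental HEK293 cells. Fluorescence (480/540) read kinetically for 3 min; ATP served as positive control.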

A short description of experiment [6]: p53 small molecule agonists, cell-based qHTS assay with rat liver microsomes (AID 1963578). The essentials:
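Quantitative HTS of the Tox21 10K library: p53RE-bla cells, rat liver microsomes plus NADPH at 0.5 mg/mL final each, 16 h at 37 C, beta-lactamase fluorescence detection.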

Experiment [7] in a line: p53 small molecule agonists, cell-based qHTS assay with human liver microsomes: qHTS cell viability counter screen (AID 1963579). Further: nearly all actives have a fitted effect of over 45% in size. Further: potency means the concentration at half of the fitted maximal effect. In a few lines: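 Viability of p53RE-bla cells is measured as CellTiter-Glo luminescence following a 16 h, 37 C incubation with compound, liver microsomes from human donors and NADPH.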
A short description of experiment [8]: p53 small molecule agonists, cell-based qHTS assay with rat liver microsomes: qHTS cell viability counter screen (AID 1963580). Further: nearly all actives have a fitted effect of over 45% in size. Further: potency means the concentration at half of the fitted maximal effect. In a few lines:
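Rat liver microsome (0.5 mg/mL final) and NADPH (0.5 mg/mL final) co-incubation with compounds for 16 h at 37 C on HCT-116 p53RE-bla cells; cytotoxicity taken from intracellular ATP luminescence.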

Experiment [9] can be described thus: p53 small molecule agonists, cell-based qHTS assay: qHTS cell viability counter screen (AID 1963581). Further: nearly all actives have a fitted effect of over 45% in size. The essentials: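 Counter screen read by CellTiter-Glo luminescence (ATP content, 30 min at room temperature), run in the same wells as the beta-lactamase reporter read. HCT-116 p53RE-bla cells saw compounds for 16 h at 37 C.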
Experiment [10] in a line: p53 small molecule agonists, cell-based qHTS assay (AID 1963582; active means well fitted activation curve with a large enough effect in the signal ratio in the repeat runs, not every such curve was filed as active; the % refers to the signal ratio). The essentials:
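Read-out is beta-lactamase FRET fluorescence after 2 h at room temperature with LiveBLAzer B/G substrate. p53 response element-bla cells were treated 16 h at 37 C with compounds in DMSO, added 5 h after seeding.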

Experiment [11] deals with 5-hydroxytryptamine receptor 2A (Homo sapiens) (UniProt P28223). Briefly: 5-hydroxytryptamine receptor 2A (HTR2A) small molecule antagonists, cell-based qHTS assay (AID 1963586). Further: nearly all actives have a fitted effect of over 45% in size. In a few lines:
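CHO cells stably expressing human HTR2A were plated for 18 h at 37 C, then loaded with calcium dye for 1 h. Compounds were preincubated 5 min at room temperature before DOI (4 nM solution) was added. Kinetic fluorescence was read for 3 min.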

Experiment [12] has the same target. Briefly: 5-hydroxytryptamine receptor 2A (HTR2A) small molecule agonists, cell-based qHTS assay (AID 1963587). Further: nearly all actives have a fitted effect of over 30% in size. Further: potency means the concentration at half of the fitted maximal effect. In a few lines: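 Kinetic calcium-flux fluorescence (2 min, 1 sec intervals) after compound addition in agonist mode. HTR2A-CHO cells were cultured 18 h, then dye-loaded 1 h at 37 C.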
The target of experiment [13] is Muscarinic acetylcholine receptor M1 (Homo sapiens) (UniProt P11229). Description: Cholinergic receptor muscarinic 1 (CHRM1) small molecule antagonists, cell-based qHTS assay (AID 1963588). Further: nearly all actives have a fitted effect of over 40% in size. The essentials:
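Compounds were tested at 15 concentrations in three independent runs. Dye-loaded CHRM1-CHO cells were exposed 5 min at room temperature before stimulation by acetylcholine added at 50nM. Intracellular calcium was read kinetically on FDSS for 3 min.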

The target is the same in experiment [14]. Description: Cholinergic receptor muscarinic 1 (CHRM1) small molecule agonists, cell-based qHTS assay (AID 1963589). Further: nearly all actives have a fitted effect of over 35% in size. In a few lines:
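Agonist-mode calcium-flux screen: compounds at 15 concentrations, three independent runs, were pin-transferred onto dye-loaded human CHRM1-CHO cells. Fluorescence was then recorded kinetically every second over minutes.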

Experiment [15] in a line: cAMP Responsive Elements (CRE) small molecule agonists, cell-based qHTS assay (AID 1963590). The essentials: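 Agonist mode: compound added to CRE-bla HEK 293T cells (2,000/well, 18 h after plating) for 3 h at 37 C/5% CO2. Reporter activity detected via FRET beta-lactamase substrate, 2 h room-temperature loading.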
A short description of experiment [16]: cAMP Responsive Elements (CRE) small molecule antagonists, cell-based qHTS assay (AID 1963591; active means well fitted inhibition curve with a large enough effect in the signal ratio in the repeat runs, not every such curve was filed as active; the % refers to the signal ratio). The essentials:
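Antagonist mode: compounds are added alongside the adenylyl cyclase activator NKH477 (0.25 uM final) to CRE-bla HEK293T cells for 3 h. LiveBLAzer FRET substrate, 2 h at room temperature, reports bla expression.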

Experiment [17] addresses Beta-2 adrenergic receptor (Homo sapiens) (UniProt P07550). Description: Adrenergic beta2 receptor (ADRB2) small molecule antagonists, cell-based qHTS assay (AID 1963592). Further: series mostly up to about 92 µM; nearly all actives have a fitted effect of over 50% in size. In a few lines:
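Assay format: CHO-ADRB2 cells, 18-20hr seeding at 37C/5% CO2, then compound plus 1nM isoproterenol agonist mix for 0.5hr RT. Homogeneous time-resolved fluorescence cAMP detection after 1hr, expressed as 665/615 nm ratio.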

The target is the same in experiment [18]. Briefly: Adrenergic beta2 receptor (ADRB2) small molecule agonists, cell-based qHTS assay (AID 1963593).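 Further: CHO cells stably overexpressing human ADRB2.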 In a few lines: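 CHO cells stably over-expressing ADRB2 were plated overnight at 37C, then dosed with compounds plus a stimulation mix containing 100uM IBMX and 25uM Ro-20-1724 for 0.5hr at room temperature. cAMP was measured by HTRF competition, 1hr.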

For experiment [19], the target named is D(2) dopamine receptor (Homo sapiens) (UniProt P14416). Briefly: Dopamine D2 receptor (DRD2) small molecule agonists, cell-based qHTS assay (AID 1963594). Further: nearly all actives have a fitted effect of over 35% in size. The essentials: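 cAMP accumulation in DRD2-HEK293 cells measured by HTRF after 1 h detection; compounds added 10 min before NKH477 (200nM […]) forskolin-analogue stimulation, 30 min at room temperature, with Ro20-1724 present at 0.1 mM final.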

The target is the same in experiment [20]. Description: Dopamine D2 receptor (DRD2) small molecule antagonists, cell-based qHTS assay (AID 1963595; active means well fitted inhibition curve with a large enough effect in the signal ratio in the repeat runs, with a control signal flat; the % refers to the signal ratio). In a few lines:
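Antagonist mode in DRD2-HEK293 cells: after compound addition with 0.1 mM Ro20-1724, cells received quinpirole (12 nM) and NKH477 (200 nM) for 30 min at room temperature; HTRF cAMP read after 1 h detection.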

For seven compounds, Potency results are on record in PubChem BioAssay (Tox21).

Values joined by “and” are separate entries in the source; they are usually repeats but may differ in a detail not shown here. Identical values can stand only once. Inconclusive results are not listed. More than one record can exist for a structure, and the calls need not agree. Active and inactive are the calls of the source. Unless noted, the call rests on the fitted dose curve.

Sequence of Gonadotropin-releasing hormone receptor (Homo sapiens) (P30968 whole entry, looked up): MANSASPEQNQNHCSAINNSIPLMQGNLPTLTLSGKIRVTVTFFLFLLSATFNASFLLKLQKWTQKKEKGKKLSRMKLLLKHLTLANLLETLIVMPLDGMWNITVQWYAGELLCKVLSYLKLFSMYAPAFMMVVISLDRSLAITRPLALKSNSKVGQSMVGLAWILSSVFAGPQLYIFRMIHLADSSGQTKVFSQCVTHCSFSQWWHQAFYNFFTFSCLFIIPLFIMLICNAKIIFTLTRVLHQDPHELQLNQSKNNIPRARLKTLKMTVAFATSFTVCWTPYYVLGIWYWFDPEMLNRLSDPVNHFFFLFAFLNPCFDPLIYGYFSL
Sequence of KiSS-1 receptor (Homo sapiens) (Q969F8 whole entry, looked up): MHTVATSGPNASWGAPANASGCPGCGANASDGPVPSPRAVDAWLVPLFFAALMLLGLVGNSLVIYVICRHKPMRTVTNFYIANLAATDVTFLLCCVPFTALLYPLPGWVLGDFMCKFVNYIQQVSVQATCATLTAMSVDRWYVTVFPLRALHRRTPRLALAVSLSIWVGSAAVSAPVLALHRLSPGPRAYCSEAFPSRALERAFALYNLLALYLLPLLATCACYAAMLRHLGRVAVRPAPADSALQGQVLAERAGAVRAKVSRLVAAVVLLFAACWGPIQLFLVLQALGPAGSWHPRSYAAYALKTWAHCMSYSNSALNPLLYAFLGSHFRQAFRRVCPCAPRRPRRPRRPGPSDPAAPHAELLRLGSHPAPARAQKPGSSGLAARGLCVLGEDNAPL
Sequence of D(2) dopamine receptor (Homo sapiens) (P14416 whole entry, looked up): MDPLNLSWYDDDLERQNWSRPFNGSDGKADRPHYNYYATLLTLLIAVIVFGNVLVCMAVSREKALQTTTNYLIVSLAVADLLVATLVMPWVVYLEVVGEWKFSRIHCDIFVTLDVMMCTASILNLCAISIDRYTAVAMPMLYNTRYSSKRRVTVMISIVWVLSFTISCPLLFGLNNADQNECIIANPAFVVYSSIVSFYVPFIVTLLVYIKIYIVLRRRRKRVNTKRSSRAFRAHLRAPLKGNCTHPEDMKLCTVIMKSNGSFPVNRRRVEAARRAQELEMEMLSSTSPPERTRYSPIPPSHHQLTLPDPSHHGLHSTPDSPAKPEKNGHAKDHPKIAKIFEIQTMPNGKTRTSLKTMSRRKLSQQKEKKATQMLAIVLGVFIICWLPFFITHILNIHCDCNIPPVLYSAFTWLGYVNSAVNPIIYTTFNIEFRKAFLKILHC
Sequence of Beta-2 adrenergic receptor (Homo sapiens) (P07550 whole entry, looked up): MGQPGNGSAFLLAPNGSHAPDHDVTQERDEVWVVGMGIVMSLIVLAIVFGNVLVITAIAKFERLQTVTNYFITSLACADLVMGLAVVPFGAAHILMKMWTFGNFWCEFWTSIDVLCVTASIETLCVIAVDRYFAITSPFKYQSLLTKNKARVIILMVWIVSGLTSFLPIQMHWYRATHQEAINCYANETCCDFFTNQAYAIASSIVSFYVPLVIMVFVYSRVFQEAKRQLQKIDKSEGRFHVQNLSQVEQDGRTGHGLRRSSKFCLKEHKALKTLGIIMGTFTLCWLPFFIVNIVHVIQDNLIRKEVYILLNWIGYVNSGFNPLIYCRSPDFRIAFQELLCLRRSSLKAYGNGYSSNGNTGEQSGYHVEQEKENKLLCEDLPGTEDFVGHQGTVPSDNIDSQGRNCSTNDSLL
Sequence of Muscarinic acetylcholine receptor M1 (Homo sapiens) (P11229 whole entry, looked up): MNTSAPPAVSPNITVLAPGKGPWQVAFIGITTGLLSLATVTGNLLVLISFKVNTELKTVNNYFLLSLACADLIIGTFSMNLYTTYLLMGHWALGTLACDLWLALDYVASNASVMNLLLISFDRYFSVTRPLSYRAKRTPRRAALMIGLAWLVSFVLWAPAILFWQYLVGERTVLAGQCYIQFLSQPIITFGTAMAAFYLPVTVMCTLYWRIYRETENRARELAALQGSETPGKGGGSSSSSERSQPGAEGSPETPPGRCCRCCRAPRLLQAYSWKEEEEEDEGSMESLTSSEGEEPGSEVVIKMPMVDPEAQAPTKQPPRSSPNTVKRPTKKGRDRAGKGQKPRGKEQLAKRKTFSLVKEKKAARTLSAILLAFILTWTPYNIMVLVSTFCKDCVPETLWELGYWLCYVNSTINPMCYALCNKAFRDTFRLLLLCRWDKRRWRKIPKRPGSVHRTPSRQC
Sequence of 5-hydroxytryptamine receptor 2A (Homo sapiens) (P28223 whole entry, looked up): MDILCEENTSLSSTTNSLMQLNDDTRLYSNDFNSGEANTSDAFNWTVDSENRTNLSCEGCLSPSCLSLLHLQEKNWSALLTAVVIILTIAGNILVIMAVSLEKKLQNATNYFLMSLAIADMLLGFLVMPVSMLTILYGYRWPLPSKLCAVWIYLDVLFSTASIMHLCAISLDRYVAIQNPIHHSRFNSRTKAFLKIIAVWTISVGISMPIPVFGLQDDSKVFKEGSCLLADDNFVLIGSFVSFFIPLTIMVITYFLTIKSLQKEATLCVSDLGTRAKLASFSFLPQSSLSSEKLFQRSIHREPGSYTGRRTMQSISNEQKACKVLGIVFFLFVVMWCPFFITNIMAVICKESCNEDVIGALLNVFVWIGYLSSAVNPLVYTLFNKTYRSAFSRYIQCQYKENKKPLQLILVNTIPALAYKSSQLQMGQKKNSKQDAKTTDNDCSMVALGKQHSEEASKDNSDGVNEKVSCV

With `CCCc1ccc(O)cc1`, the Potency entry in experiment [1], in experiment [2], in experiment [3], in experiment [4], in experiment [5] and in experiment [6] was “inactive” throughout. Also, the Potency result in [7], in experiment [8], in experiment [9], in [10], in experiment [11] and in [12] was “inactive” in each case. In addition, the Potency entry in experiment [13], in experiment [14], in [15], in [16], in [17] and in experiment [18] was “inactive” throughout. The Potency entry in experiment [19] and in [20] was “inactive” throughout.

On to `CN(C)c1cccc(O)c1`, for which the Potency result in experiment [1], in experiment [3], in [4], in [5], in experiment [7] and in [8] was “inactive” each time. For the same compound, the Potency entry in [9], in experiment [11], in experiment [12], in experiment [13], in experiment [14] and in experiment [15] was “inactive” throughout. Besides, the Potency result in [16], in experiment [17], in [18], in experiment [19] and in experiment [20] was “inactive” in each case. The Potency in experiment [2] was 43.9 µM (active) and inactive.

Consider `O=P(OC(CCl)CCl)(OC(CCl)CCl)OC(CCl)CCl`, for which the Potency entry in experiment [1], in experiment [2], in experiment [3], in [4], in experiment [5] and in [6] was “inactive” throughout. The Potency entry in experiment [7], in [8], in experiment [10], in experiment [11], in [13] and in experiment [14] was “inactive” throughout. Moreover, the Potency entry in experiment [15], in [16], in experiment [17], in [19] and in experiment [20] was “inactive” in each case. Further, the Potency in [12] is 43.4 µM (active) and 2.19 µM (active).

Consider `CCCCCCCCCCCCOCCO`, for which the Potency result in experiment [1], in experiment [3], in experiment [4], in [5], in experiment [8] and in [9] was “inactive” throughout. In addition, the Potency entry in experiment [11], in [12], in [13], in [14], in [15] and in experiment [16] was “inactive” in each case. In addition, the Potency entry in experiment [17], in experiment [18], in experiment [19] and in [20] was “inactive” each time. Also, the Potency is 27.3 µM (active) in experiment [2]; 20.4 µM (active) and inactive in experiment [7].

Turning to `CC(CCO)CCc1ccccc1` (stereo not given), the Potency result in experiment [1], in [2], in experiment [3], in experiment [4], in experiment [5] and in experiment [6] was “inactive” throughout. The Potency entry in experiment [7], in experiment [9], in experiment [10], in experiment [11], in [12] and in experiment [13] was “inactive” each time. The Potency result in [14], in experiment [15], in experiment [16], in experiment [17], in [18] and in experiment [19] was “inactive” throughout. In addition, in experiment [20], the Potency entry is “inactive”.

As to `CN(C)C(=S)SC(=S)N(C)C`, the Potency in experiment [1] is 1.11 µM (active) and 1.09 µM (active); in experiment [7], 41.8 µM (active) and inactive; in experiment [8], 16.6 µM (active) and 5.76 µM (active); in experiment [12], 50.2 µM (active) and inactive. For the same compound, the Potency result in [2], in experiment [3], in experiment [4], in experiment [5], in [6] and in [9] was “inactive” in each case. In addition, the Potency entry in experiment [10], in experiment [13], in experiment [14], in [15], in experiment [17] and in [18] was “inactive” each time. The Potency entry in [19] and in experiment [20] was “inactive” throughout.

Take `Cc1ccc(C)cc1`: the Potency entry in experiment [1], in experiment [2], in [3], in [4], in [5] and in [6] was “inactive” in each case. Further, the Potency entry in experiment [7], in [9], in experiment [11], in experiment [13], in experiment [14] and in experiment [18] was “inactive” each time. The Potency result in [19] and in experiment [20] was “inactive” each time.
